Results taken from the supplement of paper PMC6411743.
± gives the standard deviation of the averaged measurements. Targets with the largest changes are over-represented here; the source holds about 6,200 in all.

Columns and labels:
Assay in all cases: NP40-soluble protein abundance relative to vehicle (solubility fold change) (ratio); higher = more soluble protein in presence of AMP-PNP
[1] = target: T1, GALNS (UniProt P34059)
T1 sequence (whole entry): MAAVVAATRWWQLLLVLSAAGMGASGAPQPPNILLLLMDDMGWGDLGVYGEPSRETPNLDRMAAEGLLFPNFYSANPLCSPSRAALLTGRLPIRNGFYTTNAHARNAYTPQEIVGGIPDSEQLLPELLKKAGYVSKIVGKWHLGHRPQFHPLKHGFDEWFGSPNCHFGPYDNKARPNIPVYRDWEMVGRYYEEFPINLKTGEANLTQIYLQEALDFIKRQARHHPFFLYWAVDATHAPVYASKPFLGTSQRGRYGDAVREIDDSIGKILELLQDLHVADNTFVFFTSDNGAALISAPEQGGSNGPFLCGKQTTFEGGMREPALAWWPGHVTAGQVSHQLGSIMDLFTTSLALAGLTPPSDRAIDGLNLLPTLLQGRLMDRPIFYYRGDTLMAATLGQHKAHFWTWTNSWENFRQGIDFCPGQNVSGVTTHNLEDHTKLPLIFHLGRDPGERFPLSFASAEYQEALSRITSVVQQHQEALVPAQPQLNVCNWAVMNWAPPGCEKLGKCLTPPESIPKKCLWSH
How it was run: (§1)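 Eight concentrations, 0.1 to 10 mM, were tested on Jurkat crude lysate for 10 min at room temperature and then 3 min at 37 °C, in three independent experiments. The lysate was solubilised with 0.8% NP40 and benzonase, ultracentrifuged, and the supernatant TMT-labelled for LC-MS/MS. Each value is the fold change against the detergent-processed vehicle in its own replicate, from vsn-normalised intensities.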

[2] = target: T2, MFN2 (UniProt O95140)
T2 sequence (whole entry): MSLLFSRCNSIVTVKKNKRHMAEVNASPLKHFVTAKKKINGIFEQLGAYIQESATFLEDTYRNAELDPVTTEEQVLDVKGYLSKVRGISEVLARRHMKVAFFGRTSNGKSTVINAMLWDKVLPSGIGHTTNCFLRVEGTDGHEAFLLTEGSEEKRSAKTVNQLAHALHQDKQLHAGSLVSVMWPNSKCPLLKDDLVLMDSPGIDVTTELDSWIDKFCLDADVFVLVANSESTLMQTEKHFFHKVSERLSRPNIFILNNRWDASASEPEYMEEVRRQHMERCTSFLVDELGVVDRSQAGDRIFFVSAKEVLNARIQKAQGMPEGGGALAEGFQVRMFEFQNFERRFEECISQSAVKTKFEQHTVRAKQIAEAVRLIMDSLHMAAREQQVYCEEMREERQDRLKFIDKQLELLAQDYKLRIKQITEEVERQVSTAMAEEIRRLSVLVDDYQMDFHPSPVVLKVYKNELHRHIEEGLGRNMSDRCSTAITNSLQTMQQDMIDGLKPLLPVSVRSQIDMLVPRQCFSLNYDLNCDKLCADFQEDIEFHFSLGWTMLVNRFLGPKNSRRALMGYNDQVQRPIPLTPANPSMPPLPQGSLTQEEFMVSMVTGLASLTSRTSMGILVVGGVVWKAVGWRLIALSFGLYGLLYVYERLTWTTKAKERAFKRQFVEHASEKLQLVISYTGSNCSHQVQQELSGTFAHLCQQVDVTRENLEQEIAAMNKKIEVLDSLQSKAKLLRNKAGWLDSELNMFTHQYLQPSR
How it was run: as §1

[3] = target: T3, PPM1F (UniProt P49593)
T3 sequence (whole entry): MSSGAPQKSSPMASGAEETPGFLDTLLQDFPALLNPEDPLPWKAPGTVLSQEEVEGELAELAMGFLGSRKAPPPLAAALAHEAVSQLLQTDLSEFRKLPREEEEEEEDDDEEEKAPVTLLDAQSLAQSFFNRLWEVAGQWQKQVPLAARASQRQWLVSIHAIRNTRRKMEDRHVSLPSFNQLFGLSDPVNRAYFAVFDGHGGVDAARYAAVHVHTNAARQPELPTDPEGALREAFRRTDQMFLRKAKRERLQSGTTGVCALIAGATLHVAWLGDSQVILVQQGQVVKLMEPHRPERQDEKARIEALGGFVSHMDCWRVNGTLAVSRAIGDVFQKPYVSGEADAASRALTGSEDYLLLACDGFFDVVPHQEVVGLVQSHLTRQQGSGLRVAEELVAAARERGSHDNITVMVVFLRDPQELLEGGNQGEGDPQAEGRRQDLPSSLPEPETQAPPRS
How it was run: as §1

Question: Which results are given for `Nc1ncnc2c1ncn2[C@@H]1O[C@H](COP(=O)(O)OP(=O)(O)NP(=O)(O)O)[C@@H](O)[C@H]1O` [adenylyl imidodiphosphate]?
Answer: NP40-soluble protein abundance ([1]; concentration: 1mM): 0.986 ± 0.018; NP40-soluble protein abundance ([1]; concentration: 2mM): 0.972 ± 0.011; NP40-soluble protein abundance ([1]; concentration: 4mM): 0.957 ± 0.04; NP40-soluble protein abundance ([1]; concentration: 6mM): 0.963 ± 0.019; NP40-soluble protein abundance ([1]; concentration: 8mM): 0.933 ± 0.034; NP40-soluble protein abundance ([1]; concentration: 10mM): 0.975 ± 0.027; NP40-soluble protein abundance ([2]; concentration: 1mM): 1.01 ± 0.064; NP40-soluble protein abundance ([2]; concentration: 2mM): 0.956 ± 0.032; NP40-soluble protein abundance ([2]; concentration: 4mM): 1.01 ± 0.074; NP40-soluble protein abundance ([2]; concentration: 6mM): 0.965 ± 0.037; NP40-soluble protein abundance ([2]; concentration: 8mM): 0.986 ± 0.049; NP40-soluble protein abundance ([2]; concentration: 10mM): 0.989 ± 0.024; NP40-soluble protein abundance ([3]; concentration: 1mM): 1.028 ± 0.0057; NP40-soluble protein abundance ([3]; concentration: 2mM): 1.019 ± 0.0062; NP40-soluble protein abundance ([3]; concentration: 4mM): 1.03 ± 0.011; NP40-soluble protein abundance ([3]; concentration: 6mM): 1.014 ± 0.0081; NP40-soluble protein abundance ([3]; concentration: 8mM): 1.02 ± 0.013; NP40-soluble protein abundance ([3]; concentration: 10mM): 1.04 ± 0.018
